High-throughput results (PubChem)
hgDAF12 agonist – H. glycines DAF-12 receptor agonists, primary screen, cell-based, luminescence, HEK293, GAL4 fusion, UAS-luciferase; HEK293 GAL4-hgDAF12 UAS-luciferase reporter, agonist luminescence; normalized to butyrate control; 370,000 tested, 1.8% active; activation, % at 6.8 µM; Nuclear hormone receptor DAF-12 (Heterodera glycines), GAL4 fusion;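 active = activation above a cutoff set at the mean of all screened compounds plus 3 SD, cut at about 10% in these data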;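 also: 0% = DMSO wells and 100% = sodium butyrate wells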
DAX1 inh-1 – DAX1 (NR0B1) inhibitors, primary screen, cell-based, HEK293, Gal4-DAX1, luciferase luminescence; Nuclear receptor subfamily 0 group B member 1 (Homo sapiens), P51843; HEK293 Gal4-DAX1 luciferase reporter; inhibition, % at 6.75 µM; 340,000 tested, 0.99% active; AID 504766, 2011;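 active = inhibition above the mean over all tested compounds plus 3 SD, cut at about 4.2% in these data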;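 also: 0% = DAX1-transfected cells with DMSO and 100% = empty-vector control cells with DMSO; inhibition shows as a rise in luminescence from relieved DAX1 repression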
Target sequence (P51843 207-470 limits assumed): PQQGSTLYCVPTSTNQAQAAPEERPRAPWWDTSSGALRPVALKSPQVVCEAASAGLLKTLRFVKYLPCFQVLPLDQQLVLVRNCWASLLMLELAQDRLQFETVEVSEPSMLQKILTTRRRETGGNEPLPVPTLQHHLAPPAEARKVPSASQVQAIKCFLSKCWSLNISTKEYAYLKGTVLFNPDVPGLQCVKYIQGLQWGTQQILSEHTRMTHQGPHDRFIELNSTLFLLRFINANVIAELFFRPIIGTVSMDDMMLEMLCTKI
hcDAF-12 act – H. contortus DAF-12 nuclear receptor activators, primary screen, cell-based, luminescence, HEK293, lit1-tk-luc reporter; HEK293 hcDAF-12 lit1-tk-luc reporter; 0% DMSO, 100% Δ7-dafachronic acid; activation, % at 6.8 µM; 370,000 tested, 1.4% active; AID 652067, 2013;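 active = activation above the mean of all tested compounds plus 3 SD, cut at about 5.5% in these data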;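 also: 100% = response to 3 µM Δ7-dafachronic acid high control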
DAX1 inh-2 – DAX1 (NR0B1) inhibitors on StAR promoter, primary screen, cell-based, luminescence, SF-1 (NR5A1), full-length DAX-1; 370,000 tested, 1.1% active; inhibition, % at 6.8 µM; AID 652010, 2013; HEK293T StAR-luciferase reporter, SF-1/DAX-1 repression relief;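 active = inhibition above the mean over all tested compounds plus 3 SD, cut at about 3.6% in these data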;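 also: 0% = DAX-1 cells with DMSO and 100% = cells lacking DAX-1 with DMSO; higher inhibition means more luminescence from relief of DAX-1 repression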
Wee1 stabilizer – Wee1 degradation inhibitors, primary screen, cell-based, HeLa, Wee1K328M-luciferase, luminescence | Wee1-like protein kinase (Homo sapiens), P30291 | HeLa Luc-Wee1K328M stability; 100% = proteasome inhibitor MG132 effect | reporter increase, % at 5 µM | 220,000 tested, 1.2% active | AID 1321, 2008;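 active = activation above the mean of all tested compounds plus 3 SD, set per screening run, cut at about 8.8% in these data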;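 also: cells exposed to compound for 20 h before luminescence read; 0% = DMSO alone and 100% = MG132 at 30 µM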
ssDAF-12 act – S. stercoralis DAF-12 nuclear receptor activators, primary screen, cell-based, luminescence, HEK293, GRIP1 co-expression, lit1-tk-luc; 370,000 tested, 1% active; Nuclear hormone receptor DAF-12 (Strongyloides stercoralis); HEK293 ssDAF-12/GRIP1 lit1-tk-luc reporter; % of 3 µM dafachronic acid response; AID 652126, 2013; activation, % at 6.8 µM;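 active = activation above the mean over all tested compounds plus 3 SD, cut at about 0.9% in these data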;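 also: 0% = DMSO-only wells and 100% = 3 µM delta7-dafachronic acid wells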
An asterisk follows results filed as active; nt = not tested or not shown. The list is not random: actives were taken first. Their share in the collection is about 4.6%.

SMILES | hgDAF12 agonist | DAX1 inh-1 | hcDAF-12 act | DAX1 inh-2 | Wee1 stabilizer | ssDAF-12 act
COc1ccc(CN(CC(=O)NCc2ccc(F)cc2)C(=O)CCC(=O)Nc2nccs2)cc1 | 5 | -1 | 0 | 0 | nt | -1
O=C(Nc1ccc2c(c1)OCCO2)c1cccc2nc3ccccc3nc12 | 3 | 0 | -2 | -1 | 0 | -2
CNc1ncnc2c1ncn2[C@H]1CN(Cc2ccc(Cl)cc2)C[C@@H](CO)O1 | 3 | nt | 0 | 0 | nt | -1
CCOC(=O)c1cccc(COC(=O)c2cccc(-c3nnc(-c4ccccc4)o3)c2)c1 | 6 | -1 | 2 | 2 | 9.7* | 0
CCNC(=O)CC1C(=O)N(C)C(=S)N1NC(=O)c1ccc(Cl)cc1 (centres undefined) | -1 | 1 | -1 | 0 | -4 | -1
N#C/C(=C/c1ccc(C(=O)O)cc1)C(=O)Nc1ccccc1 | 0 | -1 | -1 | 0 | 9.0* | -1
COc1cccc(N2C(C(C)=O)=NN(c3ccccc3)C2c2ccc(N3CCOCC3)cc2)c1 (centres undefined) | 11* | 1 | 1 | 1 | 4 | 1
COC(=O)c1cc2ccsc2n1CC(=O)N1CCCc2ccccc21 | 0 | 0 | 1 | 0 | 20* | -1
CC(C)CC(OC(=O)c1ccc(Cl)nc1)C(=O)NC1CCCC1 (centres undefined) | -1 | 0 | 1 | 0 | nt | 1.1*
Cc1nc(NC(=S)NC(=O)c2cccs2)ccc1Br | 5 | 1 | 5 | 0 | 0 | 1.3*
COc1ccccc1Cc1c(-c2ccccc2)nc2ccc(Cl)cn12 | 6 | nt | 3 | 3 | nt | 1.5*
CC(=O)Nc1ccc(N=Cc2c(O)c(C(=O)Nc3ccccc3)cc3ccccc23)cc1 | 1 | nt | 4 | 1 | -1 | 2.1*
O=C(O)c1nn(Cc2nc3ccccc3o2)c(=O)c2ccccc12 | -1 | 0 | 5.9* | 0 | nt | 0
CC(=O)c1ccc(S(=O)(=O)N2CCN(CC(=O)Nc3ccnn3C3CCCC3)CC2)cc1 | 0 | 1 | 0 | -1 | nt | -1
N#C/C(=N\Nc1ccc(Br)cc1)C(=N)N1CCOCC1 | 7 | 3 | 2 | 1 | 1 | 0
Cc1ccc(/C(O)=C2\C(=O)C(=O)N(CCN(C)C)C2c2ccccc2F)cc1 (centres undefined) | -1 | 4.6* | -1 | -1 | -2 | -1
Cc1ccc(CCNC(=O)C2CCN(S(=O)(=O)N3CCC4(CC3)OCCO4)CC2)cc1 | 1 | 0 | 6.0* | 0 | -2 | -2
Cc1ccccc1-c1nc2cc(NC(=O)C3CC3)ccc2o1 | 11* | 1 | 5 | 2 | nt | 0
Cc1cc(C(=O)NNc2ccc(F)cc2F)no1 | -2 | 7.6* | -2 | 0 | 0 | -1
CCN(CC(=O)NC1CCS(=O)(=O)C1)S(=O)(=O)c1ccc(Br)cc1 (centres undefined) | 1 | -1 | -1 | 0 | nt | -2
COC(=O)C1CN(Cc2cn(CCOC(C)=O)nn2)CCS(=O)(=O)N1Cc1ccc(Cl)cc1 (centres undefined) | -1 | nt | -1 | -1 | nt | 1
CN(C)CCNC(=O)c1cccc2ccc(-c3ccc(-c4ccccc4)cc3)nc12 | 1 | -1 | 2 | -1 | nt | 1.2*
O=c1c2ccccc2oc2ccc(-c3ccc4[nH]ccc4c3)cc12 | 11* | 4 | 5 | 5.0* | nt | 0
CCOc1ccc(Oc2c(Cl)c(Br)nn(Cc3cccc4ccccc34)c2=O)cc1 | 0 | nt | -1 | 0 | nt | -1
O=C(Nc1ccc(Cl)cc1)OC1CCC12CCC(c1ccccc1)CC2 (centres undefined) | 0 | nt | -2 | -2 | nt | -2
SMILES | hgDAF12 agonist | DAX1 inh-1 | hcDAF-12 act | DAX1 inh-2 | Wee1 stabilizer | ssDAF-12 act
N/C(=N\OC(=O)Cc1cccc2ccccc12)c1ccccn1 | 6 | 2 | 5.8* | 1 | 1 | 0
O=C(N/N=C/c1ccccc1OC(=O)c1ccc2c(c1)OCO2)c1cccc(F)c1 | 5 | 2 | -1 | 0 | -1 | -1
O=C(NCCCN1CCOCC1)c1cc(-c2ccc3c(c2)OCO3)nc2ccccc12 | 0 | -1 | 1 | 0 | 11* | -2
Cc1ccc(-c2cc3onc(-c4ccccc4)c3c(=O)n2C)cc1 | -4 | 3 | 0 | 1 | nt | -2
COC(=O)c1cc2c(c3c4cc(OC)ccc4n(S(=O)(=O)c4ccc(F)cc4)c13)C(=O)N(CC(C)C)C2 | -1 | nt | 0 | -1 | nt | -1
CCOc1cc(OCC)cc(C(=O)N2CCC[C@H]2C(=O)N2CCC[C@H]2C(=O)N(C)Cc2ccccc2)c1 | 0 | nt | 0 | 0 | nt | -1
COc1cccc(-c2nc(-c3ccncc3)no2)c1 | 10 | 2 | 5 | 1 | nt | 0
Cc1ccccc1N1C(=O)CC2(CCCC2)CC1=O | 0 | 0 | 0 | 1 | -2 | 1.1*
CC(=O)Nc1sc2c(c1C(c1cccc(Cl)c1)N1CCN(CCO)CC1)CCCC2 (centres undefined) | -2 | 4.9* | -2 | 0 | -1 | -1
O=C(C[C@H]1C/C=C\CC[C@H](Cc2ccc(F)cc2)C(=O)OC[C@H]2CCCN2C1=O)N[C@@H](CO)Cc1ccccc1 | 0 | 0 | -2 | 0 | nt | -1
CC(=O)N1c2ccccc2Oc2cc3ccccc3cc21 | 6 | 2 | 5.7* | 1 | 3 | 0
O=C(OCC(=O)N1CCN(c2ccccc2)CC1)c1cccc([N+](=O)[O-])c1 | 0 | -1 | -1 | 0 | nt | -1
COC(=O)[C@]12C[C@H](CC(=O)NCC3CCCCC3)C(=O)N(CCc3ccc(OC)c(OC)c3)C1=C[C@H](C(C)(C)C)O[C@@H]2C | 1 | nt | -1 | 0 | nt | -1
c1ccc(CNc2ncnc3c2oc2ccccc23)nc1 | 0 | 1 | 1 | 1 | 10* | -1
COc1ccc(OC)c(S(=O)(=O)NCC(c2cccs2)N2CCc3ccccc3C2)c1 (centres undefined) | 3 | 0 | -1 | 1 | nt | -1
O=C(COc1ccccc1[N+](=O)[O-])NCC1(N2CCCCC2)CCCCC1 | 2 | 0 | 1 | 1 | nt | 0
NC(=O)c1sc2nc(-c3ccccc3)c3c(c2c1N)CCCC3 | -4 | 0 | -2 | -2 | 1 | -2
COC(=O)[C@]12C[C@H](CC(=O)NCc3ccc(C)o3)C(=O)N(Cc3cccc4ccccc34)C1=C[C@H](C(C)C)O[C@@H]2C1CC1 | 0 | nt | 0 | -2 | nt | -1
CCn1c(COc2ccc(OC)cc2)nnc1SCc1nc2ccccc2c(=O)[nH]1 | nt | nt | nt | nt | 9.8* | nt
CC(NC(=O)CCN1C(=O)c2ccccc2C1=O)c1ccccc1 (centres undefined) | 0 | 4.5* | 2 | 0 | nt | -1
CCC1=C(NCc2ccccc2)COC1=O | -2 | 4.3* | 1 | 1 | nt | -2
